Test systems include NCI-H23 lung; NCI-H226 lung; NCI-H322M lung; NCI-H460 lung; HOP-92 NSCLC; NCI-H522 lung; A549/ATCC NSCLC; 786-0 renal; COLO 205 colon; HOP-62 NSCLC.
Assay in all cases: NCI-60 one-dose screen, 48 h (100 = growth as untreated, 0 = no growth, -100 = all killed)
Common to all, as to details: 10 µM unless noted

Molecules are shown by their SMILES. About 83,000 compounds went through this panel and 20% of them were active in at least one assay; those are over-represented in the sample as a whole.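 Cells were grown in 96-well plates and exposed to the test compound at a single concentration for 48 hours; results are reported as percent growth, with values below 10 considered active.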 Unmarked numbers belong to inactive results. Activity calls are given as the source filed them.

For the compound `CCn1cc(-c2ccnc(NCCNS(=O)(=O)c3ccc(Br)cc3)c2)c(-c2cccc(OC)c2)n1`, the growth is -96.1% (active) with NCI-H23 lung; 72.9% in the assay with NCI-H226 lung; 85.3% in the assay on NCI-H322M lung; 78.4% with NCI-H460 lung; 51.1% with HOP-92 NSCLC; 56.7% in the assay on NCI-H522 lung. Besides, the growth was 62.4% in the assay on A549/ATCC NSCLC, 71.3% with 786-0 renal and 93.5% in the assay with COLO 205 colon.
Consider `CCCCN(CCCC)CC(O)c1ccc(OCc2ccccc2)c2ccccc12` (stereo not given), for which the growth in the assay with NCI-H23 lung was 61.2%; in the assay on NCI-H226 lung, 104%; in the assay with NCI-H322M lung, 90%; with HOP-62 NSCLC, 109%; in the assay on HOP-92 NSCLC, 76.6%; in the assay on NCI-H522 lung it was 23.7%. The growth in the assay on A549/ATCC NSCLC was 86.1%; with 786-0 renal it was 84.6%; with COLO 205 colon it was 87.9%.
For `Cc1nc(-c2ccccc2)sc1CC#N`, the growth with NCI-H23 lung is 106%; in the assay with NCI-H226 lung, 93.1%; in the assay with NCI-H322M lung, 101%; with HOP-62 NSCLC, 102%; in the assay with HOP-92 NSCLC, 99.2%; with NCI-H522 lung, 94.6%. Further, the growth in the assay with A549/ATCC NSCLC was 100%; with 786-0 renal it was 104%; with COLO 205 colon it was 122%.
`C[C@H]1[C@H](C)CC[C@]2(C(=O)N3CCN(C)CC3)CC[C@]3(C)C(=CC[C@@H]4[C@@]5(C)C/C(=C/c6ccco6)C(=O)C(C)(C)[C@@H]5CC[C@]43C)[C@H]12`: the growth was 32.5% [100 µM] in the assay with NCI-H23 lung; 37.4% [100 µM] in the assay on NCI-H226 lung; 51.6% [100 µM] with NCI-H322M lung; 35.8% [100 µM] in the assay with HOP-62 NSCLC; 56.9% [100 µM] in the assay on HOP-92 NSCLC; 4.91% [100 µM] (active) in the assay on NCI-H522 lung. Besides, the growth in the assay with A549/ATCC NSCLC is 24.8% [100 µM]; in the assay with 786-0 renal, 40.6% [100 µM]; with COLO 205 colon it was 40.4% [100 µM].
On to `O=C(NNc1ccc(-c2ccccc2)nn1)c1ccc(F)cc1`, for which the growth in the assay with NCI-H23 lung is 104%; with NCI-H226 lung, 98.7%; in the assay with NCI-H322M lung, 94.3%; with HOP-62 NSCLC it was 106%; in the assay with HOP-92 NSCLC, 91.5%; in the assay with NCI-H522 lung, 95.2%. Moreover, the growth in the assay with A549/ATCC NSCLC is 98.4%; with 786-0 renal, 78%; in the assay with COLO 205 colon it was 112%.
Consider `COc1ccc2c(c1)C(C)Cc1c(Cl)ncnc1N2C` (stereo not given), for which the growth in the assay on NCI-H23 lung is 7.68% (active); with NCI-H226 lung, -3.41% (active); in the assay with NCI-H322M lung it was 36.1%; with HOP-62 NSCLC, 11.8%; with HOP-92 NSCLC, 6.91% (active); with NCI-H522 lung it was -49.9% (active). The growth with A549/ATCC NSCLC is 15%; in the assay on 786-0 renal, 7.84% (active); with COLO 205 colon it was -66% (active).
As for `COc1ccc2nc3c(cc2c1)C(=O)CC(c1ccccc1)C3` (stereo not given), the growth with NCI-H23 lung was 47.5%; in the assay with NCI-H226 lung, 26.5%; with NCI-H322M lung, 37.8%; in the assay with HOP-62 NSCLC, 39.2%; in the assay on HOP-92 NSCLC, 61.6%; in the assay with NCI-H522 lung it was 15.4%. The growth with A549/ATCC NSCLC is 34.8%; in the assay with 786-0 renal, 52.8%; with COLO 205 colon, 1.93% (active).
Consider `CCn1cc(-c2ccnc(NCCNS(=O)(=O)c3cccc4ccccc34)c2)c(-c2cccc(O)c2)n1`, for which the growth in the assay with NCI-H23 lung was 100%; in the assay on NCI-H226 lung it was 94.2%; in the assay with NCI-H322M lung it was 98.9%; in the assay on HOP-62 NSCLC, 113%; in the assay on HOP-92 NSCLC it was 79.8%; in the assay with NCI-H522 lung, 105%. Moreover, the growth with A549/ATCC NSCLC is 103%; with 786-0 renal it was 92.3%; in the assay with COLO 205 colon, 112%.
With `C[n+]1c(-c2ccccc2)c2cc(N)ccc2c2ccccc21`, the growth with NCI-H23 lung is 27.5%; in the assay on NCI-H226 lung, 26.3%; in the assay on NCI-H322M lung it was 70.8%; in the assay with HOP-62 NSCLC it was 63.8%; in the assay on HOP-92 NSCLC, 54.5%; in the assay with NCI-H522 lung, -5.84% (active). The figures for the growth with A549/ATCC NSCLC, in the assay with 786-0 renal and in the assay with COLO 205 colon were 44.4%, 55.3% and 16.7%, respectively.
Consider `CC1Cc2c(Cl)ncnc2N(C)c2ccccc21` (stereo not given), for which the growth with NCI-H23 lung is 18.6%; in the assay with NCI-H226 lung it was 1.16% (active); with NCI-H322M lung, 26.8%; in the assay on HOP-62 NSCLC, 22.8%; in the assay on HOP-92 NSCLC, 26%; with NCI-H522 lung, 57.7%. The values for the growth in the assay with A549/ATCC NSCLC, in the assay with 786-0 renal and with COLO 205 colon were 16.6%, 4.7% (active) and -81.1% (active), respectively.
Consider `CCN(CC)c1ccc2cc(C(Nc3ccc(Br)c(C(F)(F)F)c3)c3nnnn3C(C)(C)C)c(=O)oc2c1` (stereo not given), for which the growth is 100% in the assay on NCI-H23 lung; 86.1% in the assay on NCI-H226 lung; 99.6% with NCI-H322M lung; 94% in the assay on HOP-62 NSCLC; 87.5% in the assay with HOP-92 NSCLC; 77.9% in the assay on NCI-H522 lung. Besides, the results for the growth with A549/ATCC NSCLC, with 786-0 renal and with COLO 205 colon were 86.3%, 99.8% and 101%, respectively.
As to `Cc1cc(C)c(-c2cc(O)c(-c3c(C)cc(C)cc3C)cc2O)c(C)c1`, the growth is 34.9% with NCI-H23 lung; 64.4% in the assay on NCI-H226 lung; 68.6% in the assay on NCI-H322M lung; 47.2% with HOP-62 NSCLC; 94.3% in the assay with HOP-92 NSCLC; -12.7% (active) in the assay on NCI-H522 lung. In addition, the growth is 47.6% with A549/ATCC NSCLC, 30.4% with 786-0 renal and -12.8% (active) with COLO 205 colon.
Consider `CN(C)c1ccc(N=Nc2ccc3ccccc3c2)cc1`, for which the growth is 91.5% in the assay on NCI-H23 lung; 79.9% in the assay with NCI-H226 lung; 89.6% in the assay with NCI-H322M lung; 110% in the assay on HOP-62 NSCLC; 82.1% with HOP-92 NSCLC; 71.7% in the assay on NCI-H522 lung. Besides, the growth is 92% in the assay on A549/ATCC NSCLC, 122% in the assay with 786-0 renal and 73.7% with COLO 205 colon.
As for `CCCCCCCCCCCCCCNC(=O)Nc1ccc(Cl)c(Cl)c1`, the growth with NCI-H23 lung was -0.614% (active); in the assay with NCI-H226 lung, 18.5%; with NCI-H322M lung, 108%; in the assay with HOP-62 NSCLC, 56.6%; with HOP-92 NSCLC it was 9.28% (active); with NCI-H522 lung it was -7% (active). Moreover, the growth in the assay with A549/ATCC NSCLC is 77.8%; with 786-0 renal, 12.3%; in the assay on COLO 205 colon, 31.7%.
`CC1(C)OC2[C@@H](CNC(=O)NC(=O)NC(=O)CI)O[C@@H](n3cnc4c(NC(=O)Nc5ccccc5)ncnc43)[C@H]2O1` (stereo not given in full): the growth in the assay on NCI-H23 lung was 57.7%; in the assay on NCI-H226 lung it was 97.1%; in the assay on NCI-H322M lung, 103%; in the assay on HOP-62 NSCLC, 78%; with HOP-92 NSCLC, -63.2% (active); with NCI-H522 lung it was -76% (active). Also, the growth is 94.9% in the assay with A549/ATCC NSCLC, -77.9% (active) in the assay with 786-0 renal and 51.7% with COLO 205 colon.
